The structures appear in SMILES notation. About 240 (0.8%) of roughly 30,000 compounds were called active. Many of the other results were omitted from the sample, so actives are more common in it than they were. Values without a mark were called inactive.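 How the source made its calls: active means at 10 µM dose, at least 30% inhibition, measured as corrected fluorescence normalized to stimulator and neutral control wells; inactive means the rest.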 Peptide text beside a SMILES is read from it. * marks the point of attachment. Bz = O=C(c1ccccc1)*

The assay deals with Protein artemis (Homo sapiens) (UniProt Q96SD1). Briefly: blockers of Artemis DNA hairpin overhang cleavage – biochemical, fluorescence intensity, FAM/BHQ-1 hairpin substrate, primary screen (AID 686954). The conditions noted are these: recombinant Artemis, quenched FAM hairpin cleavage fluorescence; at 10 µM; stronger effect = higher value.
Chain of Protein artemis (Homo sapiens) (Q96SD1 whole entry, looked up): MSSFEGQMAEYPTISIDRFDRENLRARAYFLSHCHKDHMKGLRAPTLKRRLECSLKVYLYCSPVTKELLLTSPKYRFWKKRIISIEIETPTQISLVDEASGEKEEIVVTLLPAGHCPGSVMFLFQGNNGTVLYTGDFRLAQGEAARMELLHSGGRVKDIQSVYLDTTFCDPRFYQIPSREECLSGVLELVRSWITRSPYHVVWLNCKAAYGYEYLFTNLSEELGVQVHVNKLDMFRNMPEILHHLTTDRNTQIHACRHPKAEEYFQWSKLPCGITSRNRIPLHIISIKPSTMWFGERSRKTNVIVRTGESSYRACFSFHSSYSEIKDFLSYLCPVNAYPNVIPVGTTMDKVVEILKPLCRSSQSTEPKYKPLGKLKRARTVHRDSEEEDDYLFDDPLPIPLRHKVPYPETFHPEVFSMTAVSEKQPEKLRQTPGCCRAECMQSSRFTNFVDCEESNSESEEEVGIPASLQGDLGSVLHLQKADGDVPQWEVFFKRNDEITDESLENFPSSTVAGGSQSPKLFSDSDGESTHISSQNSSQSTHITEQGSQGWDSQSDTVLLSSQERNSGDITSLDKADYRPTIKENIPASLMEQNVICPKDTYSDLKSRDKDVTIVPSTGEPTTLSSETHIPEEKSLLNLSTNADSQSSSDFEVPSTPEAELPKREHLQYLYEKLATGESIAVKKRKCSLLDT
Regarding `CSc1ccc(C#N)cc1NC(=O)c1ccc(Cl)cc1`, the inhibition (usually the relative decrease from the control value, in per cent) was -3.87%.
`COc1ccc(-c2nn(-c3ccccc3)cc2C(=O)Nc2nc(CC(C)=O)ns2)cc1`: the inhibition was 45.9% (active).
To `CN1/C(=c2/s/c(=C3/C(=O)N(c4ccccc4)NC3=Nc3ccccc3)n(C)c2=O)C(C)(C)c2ccccc21` belongs 15.8%; to `Cc1ccc(/C=N\n2c(-c3ccccc3)n[nH]c2=S)s1`, 4.19%.
To `CCOC(=O)C1=NNC2(c3ccc(Cl)cc3)C(=O)N(c3cc(C)cc(C)c3)C(=O)C12` (stereo not drawn) belongs 1.03%; to `CCCC(C(=O)NCc1ccco1)N(C(=O)CNS(=O)(=O)c1ccccc1)C1CCCC1` (stereo not drawn), 9.71%; to `O=S(=O)(c1cccc2nonc12)N1CCN(c2cccc(Cl)c2)CC1`, -9.46%.
To `O=C(Cc1ccc(S(=O)(=O)N2CCCC2)s1)NC1CCCCCC1` belongs 0.64%; to `COCCCn1c(SCC(=O)Nc2ccccc2)nnc1-c1ccncc1`, -5.35%; to `O=C(NC1CCC(O)CC1)c1ccc(S(=O)(=O)NCc2ccco2)cc1` (stereo not drawn), -0.49%.
Consider `CN1CCN(S(=O)(=O)c2ccc(N3CCN(S(=O)(=O)c4cccs4)CC3)nc2)CC1`, for which the inhibition is -9.36%.
The same measure for `CSc1ccc(C#N)cc1NC(=O)c1cccc(Cl)c1`: -11%; for `Cc1cccc(NC(=S)Nc2ccc(Br)cc2)c1`: -9.18%.
The same measure for `CC(=O)N/C(=C/c1ccc(Cl)cc1)C(=O)NCCc1c[nH]c2ccccc12`: -1.86%; for `Cn1c(=O)c2c(n(Cc3ccccc3)c1=O)NC(=O)C2CC(=O)N1CCc2ccccc2C1` (stereo not drawn): 6.23%.
To `COc1ccc(C(=O)Nc2ccccc2C(=O)N/N=C/c2ccc(O)c(OC)c2)cc1` belongs 3.38%; to `COCCNCCOCCOc1cccc(OC)c1`, -0.71%; to `CCC1(C)Cc2c(sc3nc(SC)nc(N)c23)CO1` (stereo not drawn), -3.48%.
Consider `N#C/C(=C(/O)COc1cccc2ccccc12)c1nc2ccccc2[nH]1`, for which the inhibition is -3.72%.
To `COC(=O)c1sccc1-n1cccc1C(=O)C(=O)N1CCCCC1` belongs -4.39%; to `CC1(C)Cc2ccccc2-c2nnc(-c3cccc(O)c3)n21`, -6.85%; to `Cc1ccc(C(=O)OC2=CC(=O)CC(C)(C)C2)cc1`, -0.31%.
To `Cc1nnc(NC(=O)CCCOc2ccccc2)s1` belongs -2.98%.
To `O=C(NC(Cc1ccccc1)C(=O)N1CCCC1C(=O)O)c1ccccc1` (stereo not drawn) (Bz-Phe-Pro-OH; configuration not given here) belongs 3.37%; to `COc1ccc(-c2cc(C(=O)n3cnc4ccccc43)c3ccccc3n2)cc1`, 0.93%; to `O=C1Nc2ccc(Br)cc2/C1=N/N=C/C1=C(N2CCOCC2)C(=C\c2ccccc2)/CC1`, 30.1% (active).
In the case of `O=C(CSc1nnc(-c2ccco2)n1-c1ccccc1)NCCc1ccccc1`, the inhibition was 5.03%.
The same measure for `COc1ccc(Cc2nnnn2CC(=O)O)cc1`: 3.92%; for `Cc1cc(N=CC2=C(O)CCCC2=O)no1`: -4.13%; for `O=C(COc1ccc2oc3c(c2c1)CCCC3)Nc1ccccn1`: -4.41%.
To `CCC1(CC)NC(=O)N(CC(=O)OCC(=O)Nc2ccc(C(F)(F)F)cc2)C1=O` belongs 8.68%.
The same measure for `CC(=O)c1sc(NC(=O)c2cccc3ccccc23)nc1C`: 5.24%; for `CCN(Cc1ccncc1)C(=O)c1cccc(S(=O)(=O)N2CCOCC2)c1`: -1.99%; for `N#CCCn1cnc2ccccc21`: 0.47%.
Regarding `Cc1sc(NC(=O)C2C3CCC(O3)C2C(=O)O)c(C(=O)OC(C)C)c1-c1ccc(Cl)cc1` (stereo not drawn), the inhibition is 34% (active).
The same measure for `Cc1ccc(C(=O)Nc2c(C#N)c(C)c(C)n2Cc2ccccc2)cc1`: -5.83%; for `CS(=O)(=O)n1nc(-c2ccccc2)nc1NCc1ccco1`: -21.9%; for `Fc1ccc(Br)cc1/C=N/n1cnnc1`: -9.95%.
`Cc1oc2nc(SCC(=O)NCc3cccnc3)nc(N)c2c1C`: the inhibition is 2.99%.
To `COc1ccc(-c2nc3ccccc3n2CCC(C)C)cc1OC` belongs 7.4%; to `CC(C)NC(=O)CSc1ccccc1C(=O)NCc1ccc2c(c1)OCO2`, -4.49%.
To `COc1ccc(CC(=O)Nc2nc3n(n2)C(c2ccccc2)CC(=O)N3)cc1OC` (stereo not drawn) belongs -12.5%.
To `CC(C)(C)Cc1nnc(NC(=O)c2cc(-c3ccccc3)nc3ccccc23)s1` belongs 13.6%.
With `C/C(=N\NC(=O)c1ccccc1C)c1ccc(N2CCOCC2)cc1`, the inhibition is 0.87%.
`O=C1OC(c2ccc(Cl)cc2)=N/C1=C\c1cccnc1`: the inhibition was -6.03%.
Regarding `Cc1cccc(CSc2nnc(NC(=O)CSc3nnc(C)s3)s2)c1`, the inhibition was 4.19%.
To `CC1CN(c2nc(-c3ccccc3)nnc2-c2ccccc2)CC(C)O1` (stereo not drawn) belongs 3.23%; to `Cc1ccc(N2CCN(C3=NC(=O)/C(=C\c4cccs4)S3)CC2)cc1`, 30.4% (active); to `Cc1ccc(NC(=O)Nc2ccc3oc(C)nc3c2)cc1`, 4.51%.
The same measure for `CC(C)OC(=O)c1cc(NC(=O)C2C3CCC(O3)C2C(=O)O)cc(C(=O)OC(C)C)c1` (stereo not drawn): -5.25%; for `COc1cc(CNCc2cccs2)cc(Br)c1OC`: -2.14%; for `COc1ccccc1NC(=O)CSc1nnc(C)n1CC1CCCO1` (stereo not drawn): 2.59%.
The same measure for `c1ccc(-c2nccc(-c3ccc(-n4cnc5ccccc54)cc3)n2)nc1`: 100% (active); for `c1ccc(Nc2nc(-c3ccncc3)cs2)nc1`: -4.36%.
Turning to `O=C(N/N=C/c1ccsc1)c1cc(O)cc(O)c1`, the inhibition is 10.2%.
The same measure for `COc1ccc(-n2nnnc2SCc2nc(N)nc(N3CCOCC3)n2)cc1`: -0.42%; for `CC(C)(CSc1nncn1/N=C/c1ccco1)NS(=O)(=O)c1ccc(Cl)cc1`: -7.17%.
On to `O=C(Cn1cncn1)N/N=C/c1c2ccccc2cc2ccccc12`, for which the inhibition is -6.23%.
Regarding `CCCCNC(=O)CSc1nc2ccc(NC(=O)CSc3nnc(COc4ccccc4C)n3C)cc2s1`, the inhibition is 1.88%.
The same measure for `CCOC(=O)c1cnc(-c2ccccc2)nc1Oc1ccc(C)cc1`: 7.75%; for `COC(=O)/C=C/C(=O)NCc1ccco1`: 25.1%.
The same measure for `O=C1CC(C(F)(F)C(F)(F)C(F)(F)C(F)(F)F)=Nc2ccccc2N1`: -10.2%; for `CCC(C)NC(=O)c1ccccc1NC(=O)c1ccccc1N(C)S(C)(=O)=O` (stereo not drawn): -0.77%.

The values above are taken from PubChem BioAssay AID686954 (Sanford-Burnham Center for Chemical Genomics, 2013).
